From PubChem BioAssay AID504329 (Southern Research Specialized Biocontainment Screening …, 2011)
Screen size: about 340,000 compounds; about 1,000 (0.29%) were called active. The list is a sample of the results. Entries with a potency or affinity are not part of this list. Unmarked numbers belong to inactive results. Rule as the data show it: inconclusive = inhibition above about 27% without an active follow-up result; inactive = below that.

Experiment: H1N1 influenza NS1A inhibitors, functional cell based assay (AID 504329)
Settings: percent inhibition, at 12.5 µM, hits give high values

SMILES	inhibition [%]
Cc1cc(C)cc(NC(=O)C(OC(=O)c2sccc2C)c2ccccc2)c1 (stereo not given)	-3.16
COc1ccc(S(=O)(=O)N2CCCC2C(=O)NCc2ccccc2Cl)cc1 (stereo not given)	-6.48
CC1(C)CC(=O)C2=C(C1)OC(=O)CC2c1cccs1 (stereo not given)	-6.75
CCN(CC)S(=O)(=O)c1ccc(Cl)c(NC(=O)COC(=O)c2c(C)noc2C)c1	-8.29
COc1ccc2nc(SC(C)C(=O)NCC(=O)Nc3ccc(F)c(F)c3F)[nH]c2c1 (stereo not given)	-9.36
C/C(=N\NC(=O)CN1CCN(Cc2ccccc2)CC1)c1cccs1	0.29
O=C(CNC(=O)c1ccccc1F)OCCCOC(=O)CNC(=O)c1ccccc1F	-5.51
NC(=O)COC(=O)/C=C/c1ccc(S(=O)(=O)N2CCCCCC2)cc1	5.4
C[C@H]1CCC[C@]2(O[C@H](CCO)C[C@@H](O)[C@@H]2O)O1	-6.34
Cc1nc(C(F)(F)F)c(C(=O)NC(=O)Nc2ccccc2)s1	-2.55
Cc1nc(C(F)(F)F)c(C(=O)N/N=C(\N)c2cccnc2)s1	-4.6
COc1ccccc1Oc1ncnc2c1cnn2-c1ccccc1	-2.97
CCOC(=O)N1CCc2c(sc(NC(=O)C3COc4ccccc4O3)c2C(N)=O)C1 (stereo not given)	-11.4
C#CCOCCOCCOCCNc1nc(N2CCN(C(=O)CCCCCCCCCCNC(=O)[C@H]([C@@H](C)CC)n3cc(CCCCCN)nn3)CC2)nc(N2CCN(C(=O)CCCCCCCCCCNC(=O)[C@H](CO)n3cc(CCCCCN)nn3)CC2)n1	22.1
C#CCOCCOCCOCCNc1nc(N2CCN(C(=O)CCCCCCCCCCNC(=O)[C@H]([C@@H](C)CC)n3cc(CCCCN=C(N)N)nn3)CC2)nc(N2CCN(C(=O)CCCCCCCCCCNC(=O)[C@H](CO)n3cc(CCCSC)nn3)CC2)n1	-16.7
O=C(COC(=O)c1ccc2ncsc2c1)NC(=O)c1ccccc1	-8.75
N#CC(c1ccccc1)c1cnccn1 (stereo not given)	-11
Cc1ncc(CO)c(/C=N/NC(=S)Nc2ccc(Cl)c(Cl)c2)c1O	2.53
COc1ccccc1N/N=C/c1c(CO)cnc(C)c1O	2.27
Cc1ncc(CO)c(/C=N/NC(=S)Nc2ccc(C(C)C)cc2)c1O	11.8
Oc1ccc(/C=N/Nc2ccc(C(F)(F)F)cn2)cc1	13.7
COc1cc(/C=N/Nc2ccc(C(F)(F)F)cn2)cc(OC)c1O	-10.9
Cc1ncc(CO)c(/C=N/Nc2cccc(Cl)n2)c1O	-2.98
COc1ccccc1N(C(=O)c1ccco1)C(C(=O)NC1CCCCC1)c1cc(OC)c(OC)c(OC)c1 (stereo not given)	7.04

SMILES	inhibition [%]
CC(C)=C1C2CCC1C1C(=O)N(NC(=O)COc3ccc(C(C)(C)C)cc3)C(=O)C21 (stereo not given)	4.52
Cc1ccc(-c2nnn(CCOc3cccc(Br)c3)n2)cc1	-6.07
c1ccc2nc3[nH]cnc3nc2c1	1.88
COc1ccc(NC(=O)CC2(CC(=O)N3CCOCC3)CCCC2)cc1Cl	-1.17
CC1CC(C)CN(S(=O)(=O)c2ccc(C(=O)Nc3nnc(C4CC4)o3)cc2)C1 (stereo not given)	-2.79
CC(C)(C)NC(=O)C(c1ccccc1F)N(Cc1ccco1)C(=O)c1csnn1 (stereo not given)	-1.84
O=C(O)C(c1ccccc1)N1C(=O)/C(=C\c2ccc(O)c(O)c2)SC1=S (stereo not given)	10.8
Cc1nc2ccc(C(=O)N/N=C/c3cc([N+](=O)[O-])ccc3O)cc2[nH]1	19
C(=N\Nc1nc2ccccc2[nH]1)/c1ccc2ncccc2c1	-2.83
COc1ccc(O)c(/C=N/Nc2nc3ccccc3[nH]2)c1	-13.2
Oc1ccccc1/C=N/Nc1nn[nH]n1	-4.08
O=S1(=O)N=C(N/N=C/c2cccs2)c2ccccc21	3.71
O=S1(=O)N=C(N/N=C/c2ccco2)c2ccccc21	-20
Cc1ccccc1/C=N/Nc1nc2ccccc2[nH]1	-2.18
COc1ccc([N+](=O)[O-])cc1/C=N/Nc1nn[nH]n1	-3.63
Cc1ccc(C(=O)N2CCN(c3ccccc3Cl)CC2)cc1[N+](=O)[O-]	-8.39
COCCn1c(-c2ccc(SC)cc2)nc2c1c(=O)[nH]c(=O)n2CC(C)C	6.85
Cc1ccc(C)c(OC(C)C(=O)Nc2nccs2)c1 (stereo not given)	-0.26
Cc1ccc(S(=O)(=O)N[C@H](C(=O)OCC(=O)NC(=O)Nc2ccc3c(c2)OCCO3)C(C)C)cc1	-8.36
CC(=O)Nc1ccc(NC(=O)C(C)OC(=O)C(C)SCC(=O)Nc2ccc(C)cc2)cc1 (stereo not given)	-10.9
N#Cc1ccccc1S(=O)(=O)N1CCN(CC(=O)Nc2ccccc2C(=O)NC2CC2)CC1	-1.3
Fc1ccc(-c2csc(-c3ccccn3)n2)cc1F	-3.95
Cc1ccc2ccc3cccc4ccc1c2c34	-18.9
COc1cnc(-c2ccccn2)nc1Sc1ccc(F)cc1	6.63

SMILES	inhibition [%]
O=[N+]([O-])c1ccc(/C=N/NC2=NS(=O)(=O)c3ccccc32)cc1	1.07
O=[N+]([O-])c1cccc(/C=N/Nc2ccccn2)c1	0.08
O=[N+]([O-])c1ccc(/C=N/Nc2ccccn2)cc1	-3.42
O=[N+]([O-])c1ccc(O)c(/C=N/Nc2ccccc2Cl)c1	-14.4
O=[N+]([O-])c1cccc(/C=N/NC2=NS(=O)(=O)c3ccccc32)c1	-4.67
O=[N+]([O-])c1ccc(Cl)cc1C=NNc1ccccn1	-1.7
O=[N+]([O-])c1cc(Cl)cc(/C=N/Nc2nc3ccccc3s2)c1O	3.56
O=[N+]([O-])c1ccc(NN=Cc2cc(Br)ccc2O)nc1	6.5
O=C(NCCc1ccc2c(c1)OCCO2)c1ccc([N+](=O)[O-])cc1Cl	-0.08
O=C(CSc1nnnn1-c1ccc2c(c1)OCO2)NCc1ccccc1	0.06
CCCCOc1c(Br)cc(CNCCCN2CCOCC2)cc1OC	1.13
Cc1ccc(CNc2cc(C(=O)O)ccc2C)s1	14.2
O=C(NCc1ccccc1F)C1CCCN1S(=O)(=O)c1ccc(F)cc1 (stereo not given)	4.5
O=C(O)c1cccc(NC(=O)c2ccccc2NC(=O)c2ccco2)c1	-7.51
CN(C)/C=C(\C(=O)c1cccc(Cl)c1)c1nnnn1-c1ccccc1	-1.13
Nc1ccc(C(=O)C(=O)c2ccc(N)cc2)cc1	1.62
N=C(N)c1ccc(N)cc1	2.89
CCOC(=O)c1cc(CC)sc1NC(=O)CC1SC(N)=NC1=O (stereo not given)	-8.66
Cc1ccc(S(=O)(=O)Cn2nnnc2C(CC(C)C)N2CCN(C3CCCC3)CC2)cc1 (stereo not given)	-5.05
COc1cc(C(=O)N/N=C(\Cc2ncc[nH]2)c2ccccc2)cc(OC)c1OC	-5.85
COc1ccc(C(=O)N/N=C(\Cc2ncc[nH]2)c2ccccc2)cc1	1.55
CN(CC(=O)Nc1ccccc1Cl)C(=O)COC(=O)c1ccc(-c2ccc(O)cc2)cc1	-4.29
CCC(=O)Nc1ccc(C(=O)N/N=C/c2c(C)[nH]c3ccccc23)cc1	10.2
CC(CNC(=O)c1cc(COc2c(F)cccc2F)on1)Oc1cccnc1 (stereo not given)	5.51

SMILES	inhibition [%]
O=C(/C=C/c1ccccc1)NC(=S)NNC(=O)c1cccnc1	11.7
O=C(NNC(=S)NC(=O)c1cccnc1)c1ccc(F)cc1	3.02
O=C(NNC(=S)NC(=O)c1cccnc1)c1ccc(Cl)cc1	-8.92
O=C(NNC(=S)NC(=O)c1ccc(F)cc1)c1ccncc1	-6.57
O=C(NNC(=O)c1cnccn1)c1ccc(Cl)cc1	-1.07
COc1ccc(/C=C/C(=O)NC(=S)NNC(=O)c2cnccn2)cc1	22
CSc1nsc(SCC(=O)N2CCCc3ccccc32)n1	-4.75
COc1ccc(NC(C)=O)c2nc(C)c(C)nc12	2.97
CC1(C)OC(c2ccccc2)=C/C(=C/C=Nc2ccccc2)O1	-14.7
CC1(C)OC(c2ccccc2)=C/C(=C/C=C2C(=O)NC(=O)NC2=O)O1	22.3
CCN(CC)C(=O)Oc1cc(=O)n2c3c(cccc13)CCC2	2.43
Cc1cc(C(=O)Nc2ccc3c(c2)OCO3)no1	6.49
O=C(COc1ccc(Cl)cc1Br)OCC(=O)c1ccc[nH]1	-4.26
COc1cc(C2SCC(=O)Nc3c2c(=O)[nH]n3C2CCCCCC2)cc(OC)c1OC (stereo not given)	3.42
N#Cc1ccccc1OCC(=O)Nc1ccccc1C(=O)NC1CC1	-6.65
CCOC(=O)c1c(C)[nH]c(C(=O)N/N=C\c2ccccc2O)c1C	0.86
O=C(Cn1nc2ccccc2n1)N/N=C/c1cc(Cl)cc([N+](=O)[O-])c1O	17.6
CCOC(=O)c1c(C)[nH]c(C(=O)N/N=C\c2ccccc2Cl)c1C	1.32
Cc1cc(C)n(CC(=O)N/N=C/c2cccc([N+](=O)[O-])c2)n1	4.33
O=C(Cn1nnc(-c2ccccc2)n1)N/N=C/c1cc([N+](=O)[O-])ccc1O	0.1
Cc1cc(C)n(CC(=O)N/N=C/c2cc(Br)cc([N+](=O)[O-])c2O)n1	15.4
COc1cc([N+](=O)[O-])cc(/C=N/NC(=O)Cn2nc(C)cc2C)c1O	-28.6
COc1cc([N+](=O)[O-])cc(/C=N/NC(=O)Cn2nccc2C)c1O	13.5
